Read-out in experiment [1]: Protein phosphatase 2A (PPP2R4), PTPA (gene 5524)
The experiment can be described thus: LTEA_HepaRG_PPP2R4: Life Technologies and Expression Analysis (LTEA) Assay for Protein phosphatase 2A (PPP2R4) using HepaRG (AID 2283522). The settings on record: mRNA level, 48 h; actives raise or lower the signal. The essentials:
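Cells were plated, cultured 48 h, switched to serum-free induction medium, then dosed for 48 h (8 points, max 100 uM, 0.5% DMSO). RNA was isolated and PPP2R4 expression measured by TaqMan qRT-PCR.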

Read-out in experiment [2]: solute carrier (SLC22A1), SLC22A1 (gene 6580)
In words: LTEA_HepaRG_SLC22A1: Life Technologies and Expression Analysis (LTEA) Assay for solute carrier (SLC22A1) using HepaRG (AID 2283524). Conditions: mRNA level, 48 h; actives raise or lower the signal. The essentials: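 qRT-PCR readout (TaqMan, Fluidigm arrays) of SLC22A1 transcript, normalized to three housekeeping genes; bidirectional curve fit relative to 0.5% DMSO vehicle. Differentiated human HepaRG cells, 48 h chemical exposure, top concentration 100 uM, half-log steps, eight points.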

Read-out in experiment [3]: Pyruvate Dehydrogenase Kinase 4 (PDK4), PDK4 (gene 5166)
In words: LTEA_HepaRG_PDK4: Life Technologies and Expression Analysis (LTEA) Assay for Pyruvate Dehydrogenase Kinase 4 (PDK4) using HepaRG (AID 2283525). The settings on record: mRNA level, 48 h; actives raise or lower the signal. The essentials: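 HepaRG (human liver line), 48 h chemical exposure, 8-pt half-log CRC top 100 uM, 0.5% DMSO vehicle, duplicates. Readout: TaqMan qRT-PCR of PDK4 mRNA, housekeeping-normalized; gain/loss fit relative to DMSO baseline.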

Read-out in experiment [4]: NAD(P)H dehydrogenase [quinone] 1 (NQO1), NQO1 (gene 1728)
The experiment can be described thus: LTEA_HepaRG_NQO1: Life Technologies and Expression Analysis (LTEA) Assay for NAD(P)H dehydrogenase [quinone] 1 (NQO1) using HepaRG (AID 2283526). The settings on record: mRNA level, 48 h; actives raise or lower the signal. The essentials:
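Transcript induction or suppression is quantified by qRT-PCR in human HepaRG liver cells dosed for 48 hours. Eight half-log concentrations topping at 100 uM are used, with 0.5% DMSO as vehicle and baseline.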

Read-out in experiment [5]: Nuclear factor erythroid 2-related factor 2 (Homo sapiens) (UniProt Q16236)
The experiment can be described thus: LTEA_HepaRG_NFE2L2: Life Technologies and Expression Analysis (LTEA) Assay for Nuclear factor erythroid 2-related factor 2 (NFE2L2) Transcription Factor using HepaRG (AID 2283527).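 For outcome: TaqMan qRT-PCR transcript level normalised to ACTB GAPDH and POLR2A housekeeping genes.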 Conditions: mRNA level, 48 h; actives raise or lower the signal. In outline: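 HepaRG, 48 h dosing, 8-pt half-log series from 100 uM in 0.5% DMSO, duplicates. Read-out: NFE2L2 mRNA by qRT-PCR (ACTB/GAPDH/POLR2A normalization). Bidirectional curve fit vs DMSO baseline.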

Read-out in experiment [6]: succinate dehydrogenase complex iron sulfur subunit B (SDHB), SDHB (gene 6390)
The experiment can be described thus: LTEA_HepaRG_SDHB: Life Technologies and Expression Analysis (LTEA) Assay for succinate dehydrogenase complex iron sulfur subunit B (SDHB) using HepaRG (AID 2283528). Conditions: mRNA level, 48 h; actives raise or lower the signal. The essentials: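 A human HepaRG culture in serum-free induction medium received test chemicals for 48 h over an eight-point range capped at 100 uM. SDHB expression change was quantified by qRT-PCR.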

Read-out in experiment [7]: Signal transducer and activator of transcription 3 (Homo sapiens) (UniProt P40763)
In words: LTEA_HepaRG_STAT3: Life Technologies and Expression Analysis (LTEA) Assay for Signal transducer and activator of transcription (STAT3) using HepaRG (AID 2283529). The settings on record: mRNA level, 48 h; actives raise or lower the signal. In outline:
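HepaRG, 48 h exposure, 8-pt half-log series (top 100 uM), 0.5% DMSO vehicle, duplicates. Readout: STAT3 transcript by Fluidigm qRT-PCR, housekeeping-normalized; bidirectional fit vs DMSO baseline.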

Read-out in experiment [8]: solute carrier (SLCO1B1), SLCO1B1 (gene 10599)
The experiment can be described thus: LTEA_HepaRG_SLCO1B1: Life Technologies and Expression Analysis (LTEA) Assay for solute carrier (SLCO1B1) using HepaRG (AID 2283530). Conditions: mRNA level, 48 h; actives raise or lower the signal. In outline: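 Differentiated human HepaRG cells, plated 48 h, switched to serum-free induction medium and exposed in duplicate for 48 h to 8 half-log concentrations (top 100 uM) in 0.5% DMSO. SLCO1B1 mRNA by TaqMan qRT-PCR, normalized to ACTB/GAPDH/POLR2A.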

Read-out in experiment [9]: sulfotransferase 2A1 (SULT2A1), SULT2A1 (gene 6822)
The experiment can be described thus: LTEA_HepaRG_SULT2A1: Life Technologies and Expression Analysis (LTEA) Assay for sulfotransferase 2A1 (SULT2A1) using HepaRG (AID 2283531). The settings on record: mRNA level, 48 h; actives raise or lower the signal. In outline:
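Differentiated human HepaRG cells in serum-free induction medium were exposed for 48 h to eight half-log concentrations (top 100 uM, 0.5% DMSO). SULT2A1 mRNA was measured by qRT-PCR, normalized to ACTB, GAPDH and POLR2A, and fitted bidirectionally against DMSO.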

Read-out in experiment [10]: Transforming Growth Factor (TGFA), TGFA (gene 7039)
In words: LTEA_HepaRG_TGFA: Life Technologies and Expression Analysis (LTEA) Assay for Transforming Growth Factor (TGFA) using HepaRG (AID 2283532). The settings on record: mRNA level, 48 h; actives raise or lower the signal. In outline:
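qRT-PCR read-out of TGFA transcript, normalized to three housekeeping genes, fitted bidirectionally against 0.5% DMSO baseline. Human HepaRG cultures received chemicals for 48 h at eight half-log concentrations, top 100 uM.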

Read-out in experiment [11]: Transforming Growth Factor (TGFB1), TGFB1 (gene 7040)
In words: LTEA_HepaRG_TGFB1: Life Technologies and Expression Analysis (LTEA) Assay for Transforming Growth Factor (TGFB1) Transporter using HepaRG (AID 2283533). The settings on record: mRNA level, 48 h; actives raise or lower the signal. The essentials:
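Differentiated human HepaRG cells in serum-free induction medium were exposed in duplicate for 48 h to eight concentrations (top 100 uM, half-log steps, 0.5% DMSO). TGFB1 mRNA was quantified by qRT-PCR, normalized to ACTB, GAPDH, POLR2A, and fitted bidirectionally against DMSO.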

Read-out in a further experiment: TIMP1, TIMP1 (gene 7076)
The experiment can be described thus: LTEA_HepaRG_TIMP1: Life Technologies and Expression Analysis (LTEA) Assay for TIMP1 using HepaRG (AID 2283534). Conditions: mRNA level, 48 h; actives raise or lower the signal. In outline: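 Differentiated human HepaRG cells in serum-free induction medium were exposed 48 h to chemicals (8 half-log concentrations, top 100 uM, 0.5% DMSO). TIMP1 mRNA was quantified by TaqMan qRT-PCR, normalized to ACTB/GAPDH/POLR2A; bidirectional fit versus DMSO.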

Read-out in experiment [12]: Tumor necrosis factor receptor 1 (TNFRSF1A), TNFRSF1A (gene 7132)
In words: LTEA_HepaRG_TNFRSF1A: Life Technologies and Expression Analysis (LTEA) Assay for Tumor necrosis factor receptor 1 (TNFRSF1A) using HepaRG (AID 2283535). Conditions: mRNA level, 48 h; actives raise or lower the signal. The essentials:
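Differentiated human HepaRG cells were exposed in duplicate for 48 h in serum-free induction medium to eight concentrations (top 100 uM, half-log steps, 0.5% DMSO). TNFRSF1A mRNA was quantified by qRT-PCR, normalized to ACTB, GAPDH and POLR2A, then fitted bidirectionally against DMSO.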

Read-out in experiment [13]: Thyroid Hormone Responsive (THRSP), THRSP (gene 7069)
In words: LTEA_HepaRG_THRSP: Life Technologies and Expression Analysis (LTEA) Assay for Thyroid Hormone Responsive (THRSP) using HepaRG (AID 2283536). Conditions: mRNA level, 48 h; actives raise or lower the signal. The essentials:
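qRT-PCR read-out (Fluidigm TaqMan), housekeeping-normalized (ACTB/GAPDH/POLR2A). HepaRG, 48 h chemical exposure, 8-pt half-log series from 100 uM in 0.5% DMSO, duplicates. Bidirectional curve fit vs 0.5% DMSO baseline.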

Read-out in experiment [14]: UDP glucuronosyltransferase (UGT1A1), UGT1A1 (gene 54658)
In words: LTEA_HepaRG_UGT1A1: Life Technologies and Expression Analysis (LTEA) Assay for UDP glucuronosyltransferase (UGT1A1) using HepaRG (AID 2283538). The settings on record: mRNA level, 48 h; actives raise or lower the signal. The essentials:
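Cells are plated, cultured 48 h, switched to serum-free induction medium, then dosed 48 h at eight concentrations (max 100 uM, 0.5% DMSO). RNA is isolated and UGT1A1 expression measured by qRT-PCR; changes versus DMSO are fitted in both directions.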

Read-out in experiment [15]: UDP glucuronosyltransferase (UGT1A6), UGT1A6 (gene 54578)
In words: LTEA_HepaRG_UGT1A6: Life Technologies and Expression Analysis (LTEA) Assay for UDP glucuronosyltransferase (UGT1A6) using HepaRG (AID 2283539). Conditions: mRNA level, 48 h; actives raise or lower the signal. The essentials: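 Human HepaRG cells were dosed for 48 h in serum-free induction medium with 0.5% DMSO vehicle, eight-point half-log series from 100 uM, in duplicate. UGT1A6 mRNA was measured by qRT-PCR, normalized to ACTB, GAPDH, POLR2A, and fitted bidirectionally against DMSO.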

Read-out in experiment [16]: X-box binding protein 1 (XBP1), XBP1 (gene 7494)
In words: LTEA_HepaRG_XBP1: Life Technologies and Expression Analysis (LTEA) Assay for X-box binding protein 1 (XBP1) using HepaRG (AID 2283540). Conditions: mRNA level, 48 h; actives raise or lower the signal. In outline:
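Differentiated human HepaRG cells in serum-free induction medium were exposed in duplicate for 48 h to eight half-log concentrations up to 100 uM in 0.5% DMSO. XBP1 mRNA was quantified by qRT-PCR, normalised to ACTB, GAPDH and POLR2A, with bidirectional fitting against DMSO.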

Experiment [17] in a line: LTEA_HepaRG_LDH_cytotoxicity: Cytotoxicity Assessment in the Life Technologies and Expression Analysis (LTEA) Assay (AID 2283563; active = hit-call score of the fitted dose curve at least 0.9, where 1 is the maximum;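 for AC50: LDH activity released into spent culture medium as a marker of cell death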). The essentials: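 Differentiated human HepaRG cells, plated 48 h beforehand, were switched to serum-free induction medium and exposed for 48 h to eight half-log concentrations (top 100 uM) in 0.5% DMSO. LDH was measured in spent medium; activity was fitted relative to DMSO vehicle.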

Read-out in experiment [18]: Phosphatase and tensin (PTEN), PTEN (gene 5728)
The experiment can be described thus: LTEA_HepaRG_PTEN: Life Technologies and Expression Analysis (LTEA) Assay for Phosphatase and tensin (PTEN) using HepaRG (AID 2283523). Conditions: mRNA level, 48 h; actives raise or lower the signal. In outline:
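HepaRG, 48 h exposure, 8-pt half-log series from 100 uM top, 0.5% DMSO vehicle, duplicates. Readout: Fluidigm qRT-PCR of PTEN transcript; housekeeping normalization (ACTB, GAPDH, POLR2A). Gain or loss fitted relative to DMSO baseline.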

Activity calls are given as the source filed them. Rule for the calls, unless noted: active = hit-call score of the fitted dose curve at least 0.9, where 1 is the maximum; inactive = score below 0.9.

Results on three compounds are retold here after PubChem BioAssay (EPA / NIEHS).

Nuclear factor erythroid 2-related factor 2 (Homo sapiens), sequence (Q16236 whole entry, looked up): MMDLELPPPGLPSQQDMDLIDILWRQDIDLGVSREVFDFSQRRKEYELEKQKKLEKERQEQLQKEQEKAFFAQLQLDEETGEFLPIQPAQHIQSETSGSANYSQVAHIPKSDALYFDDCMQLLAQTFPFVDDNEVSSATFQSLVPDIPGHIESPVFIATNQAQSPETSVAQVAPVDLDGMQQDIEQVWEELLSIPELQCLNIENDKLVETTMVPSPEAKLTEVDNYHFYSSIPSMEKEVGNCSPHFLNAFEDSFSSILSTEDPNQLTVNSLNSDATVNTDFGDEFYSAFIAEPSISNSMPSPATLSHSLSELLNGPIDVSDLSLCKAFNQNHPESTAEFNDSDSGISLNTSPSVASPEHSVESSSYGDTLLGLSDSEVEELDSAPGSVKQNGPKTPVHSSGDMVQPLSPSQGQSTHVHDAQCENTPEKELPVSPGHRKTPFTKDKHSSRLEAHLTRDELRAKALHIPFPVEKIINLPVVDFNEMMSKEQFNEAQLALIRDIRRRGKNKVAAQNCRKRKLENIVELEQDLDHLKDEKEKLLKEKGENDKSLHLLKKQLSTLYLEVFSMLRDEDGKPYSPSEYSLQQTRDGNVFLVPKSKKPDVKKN
Signal transducer and activator of transcription 3 (Homo sapiens), sequence (P40763 whole entry, looked up): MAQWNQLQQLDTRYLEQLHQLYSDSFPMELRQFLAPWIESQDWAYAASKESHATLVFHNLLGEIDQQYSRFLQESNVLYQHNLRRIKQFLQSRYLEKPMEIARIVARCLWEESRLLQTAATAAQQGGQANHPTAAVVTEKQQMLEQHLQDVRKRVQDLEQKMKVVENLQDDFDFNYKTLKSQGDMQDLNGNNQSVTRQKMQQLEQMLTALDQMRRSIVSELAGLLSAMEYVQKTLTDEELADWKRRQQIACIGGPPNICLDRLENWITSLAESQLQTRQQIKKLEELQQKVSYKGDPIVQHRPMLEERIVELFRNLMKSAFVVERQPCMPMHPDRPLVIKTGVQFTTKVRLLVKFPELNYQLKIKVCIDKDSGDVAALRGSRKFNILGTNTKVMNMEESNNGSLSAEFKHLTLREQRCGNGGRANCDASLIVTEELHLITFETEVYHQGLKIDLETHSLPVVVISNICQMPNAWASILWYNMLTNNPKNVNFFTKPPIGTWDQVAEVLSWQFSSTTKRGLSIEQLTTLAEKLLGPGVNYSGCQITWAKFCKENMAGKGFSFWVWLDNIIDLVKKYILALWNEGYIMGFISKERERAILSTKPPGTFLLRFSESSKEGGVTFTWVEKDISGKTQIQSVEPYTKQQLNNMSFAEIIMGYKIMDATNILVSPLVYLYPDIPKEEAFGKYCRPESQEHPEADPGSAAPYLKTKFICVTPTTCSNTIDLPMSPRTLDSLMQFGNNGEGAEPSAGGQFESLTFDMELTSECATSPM

Consider `CC(Oc1cccc(Cl)c1)C(=O)O` (centres undefined), for which the compound was classed as inactive in [1], in [2], in experiment [3], in experiment [4], in experiment [5] and in experiment [6]. In addition, the outcome in [7] is “inactive”; in experiment [8] it was “inactive”; in [9] it was “inactive”; in experiment [10], “inactive”; in experiment [11], “inactive”; with TIMP1, TIMP1 (gene 7076), “inactive”. The compound was classed as inactive in [12], in [13], in experiment [15], in experiment [16] and in experiment [17]. The AC50 in [14] was 10.1 µM (active).

As for `FC(F)C(F)(F)OCC(Cn1cncn1)c1ccc(Cl)cc1Cl` (centres undefined), the AC50 in [1] is 90.4 µM (active); in experiment [2] it was 19.7 µM (active); in [3], 12 µM (active); in [5], 73.7 µM (active); in experiment [8], 70.4 µM (active); in [9], 53.8 µM (active). In addition, the AC50 in experiment [10] was 62.2 µM (active); in experiment [11], 28.8 µM (active); in experiment [12] it was 49.8 µM (active); in experiment [13], 3.87 µM (active); in experiment [14], 38.1 µM (active); in experiment [15], 76.8 µM (active). Further, the AC50 in experiment [16] was 86.9 µM (active); in experiment [17], 75.2 µM (active). Also, the outcome in [18] was “inactive”; in [4] it was “inactive”; in experiment [6] it was “inactive”; in the experiment with TIMP1, TIMP1 (gene 7076), “inactive”.

On to `COP(=O)(NC(C)=O)SC` (centres undefined), for which the call in experiment [1], in experiment [18], in experiment [2], in experiment [3], in [4] and in experiment [5] was inactive. In addition, the result in experiment [6], in experiment [7], in experiment [8], in [9], in experiment [10] and in [11] was inactive. Besides, the outcome with TIMP1, TIMP1 (gene 7076) was “inactive”; in [13] it was “inactive”; in experiment [14], “inactive”; in experiment [15], “inactive”; in experiment [16] it was “inactive”; in experiment [17], “inactive”.
